From PubChem BioAssay come the findings set out here.

Calls of active or inactive are those of the source.

The target of one assay is Albumin (Bos taurus) (UniProt P02769). Briefly: bovine serum albumin binders on microarray, profiling panel, artefact control for SMM control protein annotation, biochemical, small-molecule microarray, Alexa647 label, 635/667 nm fluorescence (AID 1118).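 Also: score merges 667 nm emission intensity and signal-to-noise per printed compound spot.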 The settings on record: BSA-A647 binding, fluorescence 635 nm, higher = more signal.
Chain of Albumin (Bos taurus) (P02769 whole entry, looked up): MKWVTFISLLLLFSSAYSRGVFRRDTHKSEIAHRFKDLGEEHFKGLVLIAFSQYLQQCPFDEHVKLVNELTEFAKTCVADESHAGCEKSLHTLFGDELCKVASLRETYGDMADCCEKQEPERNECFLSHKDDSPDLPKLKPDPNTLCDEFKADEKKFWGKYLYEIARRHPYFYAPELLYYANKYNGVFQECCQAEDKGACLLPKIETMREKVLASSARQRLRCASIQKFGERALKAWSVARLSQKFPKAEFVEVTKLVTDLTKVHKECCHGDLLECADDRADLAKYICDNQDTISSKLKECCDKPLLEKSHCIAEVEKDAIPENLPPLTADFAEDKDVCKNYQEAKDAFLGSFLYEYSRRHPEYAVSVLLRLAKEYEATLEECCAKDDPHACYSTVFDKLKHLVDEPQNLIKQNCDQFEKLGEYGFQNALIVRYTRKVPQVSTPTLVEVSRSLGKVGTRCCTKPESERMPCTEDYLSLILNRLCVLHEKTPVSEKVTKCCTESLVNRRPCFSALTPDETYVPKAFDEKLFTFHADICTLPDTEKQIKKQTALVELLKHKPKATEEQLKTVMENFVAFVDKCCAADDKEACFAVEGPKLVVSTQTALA
Assay [1] in a line: small-molecule microarray binders of probe aXIP, primary screen, biochemical, NeuroSMM set, 635/667 nm fluorescence (AID 1119).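 Also: probe is the protein aXip251-270 applied at 1 µg/mL to compound-printed slides; binding of probe to printed compounds measured as 667 nm fluorescence plus signal to noise.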 To be noted: higher = more signal, called active from +8 up or from −8 down.
Assay [2] is described as follows: small-molecule binders of probe aNOTCH3, primary screen, biochemical, small-molecule microarray, 635/667 nm fluorescence (AID 1120).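 Also: probe is a biotin-tagged antibody raised against NOTCH3 rather than NOTCH3 protein; score merges spot fluorescence near 667 nm with spot signal to noise.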 To be noted: higher = more signal.
Assay [3] can be described thus: small-molecule binders of probe aNOTCH2, primary screen, biochemical, small-molecule microarray, 635/667 nm fluorescence (AID 1121).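 Also: score merges feature fluorescence read at 667 nm with its signal to noise.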 To be noted: higher = more signal.
Assay [4] deals with Carbonic anhydrase 2 (Homo sapiens) (UniProt P00918). Nature of the assay: CAII small-molecule binders, profiling panel, biochemical, small-molecule microarray, Alexa647-labelled CAII (AID 1122). To be noted: CAII-A647 binding fluorescence, higher = more signal.
Assay [5] is described as follows: COS7 lysate on small-molecule microarray, probe aHis, 635 nm (AID 1123).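 Also: z-score combines 667nm fluorescence intensity with signal-to-noise per printed compound spot.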 The settings on record: COS7 cell lysate, fluorescence, higher = more signal.
The nature of assay [6]: compound binding in COS7 lysate, probe aLAP1, primary screen, cell lysate, small-molecule microarray (AID 1124).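 Also: lysate comes from COS7 cells expressing LAP1 and is applied at 0.3 µg/mL; score merges spot fluorescence near 667 nm with signal-to-noise over triplicate slides.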 To be noted: probe aLAP1, fluorescence, higher = more signal.
The subject of the next assay is Sam68 (KHDRBS1). Nature of the assay: Sam68 small-molecule binders, primary screen, biochemical, small-molecule microarray, 635 nm fluorescence (AID 1125).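 Also: score merges 667 nm channel intensity with signal to noise over triplicate slides.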 The settings on record: small-molecule microarray binding, higher = more signal.
Assay [7] relates to Chordin-like protein 2 (CHRDL2). Nature of the assay: CHRDL2 small-molecule binders, primary screen, biochemical, small-molecule microarray, 635 nm fluorescence (AID 1126).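 Also: printed compound slides probed with Chrdl2 protein at 4 µg/mL for 1 h at 4 C; score merges 667 nm emission intensity with signal to noise over three replicate slides.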 The settings on record: small-molecule microarray binding, fluorescence 635 nm; higher = more signal.
Assay [8] addresses Concanavalin-A (Canavalia ensiformis) (UniProt P02866). Briefly: ConA small-molecule binders, primary screen, artefact control for SMM control protein annotation, biochemical, small-molecule microarray, Alexa647 label, 635 nm (AID 1127).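 Also: z combines 667 nm emission intensity with signal-to-noise across three replicate slides.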 To be noted: ConA-A647 binding fluorescence, higher = more signal.
Assay [9] is described as follows: anti-His antibody binders, primary screen, artefact control for SMM control protein annotation, biochemical, small-molecule microarray, 635 nm fluorescence (AID 1128).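 Also: score merges feature fluorescence with signal-to-noise for each printed compound spot.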 To be noted: anti-His Alexa647 antibody binding, higher = more signal.
Assay [10] has as its system Human papillomavirus type 1a E7 protein (residues 1-88). Briefly: HPV1a E7 small-molecule binders, primary screen, biochemical, small-molecule microarray, residues 1-88, 635 nm (AID 1129). To be noted: small-molecule microarray binding, fluorescence 635 nm; higher = more signal.
Assay [11] has as its target Focal adhesion kinase 1 (Homo sapiens) (UniProt Q05397). Nature of the assay: small-molecule microarray binders of FAK, primary screen, biochemical, 635/667 nm fluorescence, BSA, DTT (AID 1130).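 Also: composite of spot emission at 667 nm and signal to noise over triplicate slides.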 To be noted: PTK2 binding, 635 nm fluorescence, higher = more signal.
For assay [12], the system named is Fibrinogen (Alexa647-labelled). Briefly: fibrinogen binders on compound microarrays, profiling panel, artefact control for SMM control-protein annotation, biochemical, small-molecule microarray, 635/667 nm fluorescence (AID 1131).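 Also: z-score merges 667 nm fluorescence with per-spot signal-to-noise over triplicate slides.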 To be noted: fibrinogen-A647 binding fluorescence, higher = more signal.
Assay [13] has as its target Follistatin (Homo sapiens) (UniProt P19883). Nature of the assay: follistatin binders on small-molecule microarrays, primary screen, biochemical, small-molecule microarray, 635/667 nm fluorescence (AID 1132). The settings on record: FST binding, 635 nm fluorescence, higher = more signal.
In assay [14] the target is Fibroblast growth factor 2 (Homo sapiens) (UniProt P09038). Briefly: FGF2 binders on small-molecule microarrays, primary screen, biochemical, small-molecule microarray, 635/667 nm fluorescence (AID 1133). The settings on record: small-molecule microarray binding, FGF2, fluorescence 635/667; higher = more signal.
Chain of Fibroblast growth factor 2 (Homo sapiens) (P09038 whole entry, looked up): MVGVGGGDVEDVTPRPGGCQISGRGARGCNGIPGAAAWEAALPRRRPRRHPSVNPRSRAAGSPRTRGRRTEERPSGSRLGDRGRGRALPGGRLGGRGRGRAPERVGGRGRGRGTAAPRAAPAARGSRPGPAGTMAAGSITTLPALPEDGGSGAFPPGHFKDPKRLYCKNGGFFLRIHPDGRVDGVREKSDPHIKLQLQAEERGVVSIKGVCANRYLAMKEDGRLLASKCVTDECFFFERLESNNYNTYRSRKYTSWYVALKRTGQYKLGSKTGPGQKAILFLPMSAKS
A short description of assay [15]: mitochondrial membrane potential change in A549 cells, profiling panel, cell-based, JC-1 fluorescence, basal, 24 h, 100 nL (AID 1138).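 Also: A549 lung adenocarcinoma cells under basal conditions with no added stimulus; test concentration not given here.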 To be noted: higher = more signal.
The next assay deals with Lefty1. Briefly: Lefty1 binders on small-molecule microarrays, primary screen, biochemical, small-molecule microarray, 635/667 nm fluorescence (AID 1139). The settings on record: small-molecule microarray binding, fluorescence 635/667; higher = more signal.
Assay [16] has as its system wheat germ agglutinin (Triticum aestivum), Alexa647-labelled. Briefly: wheat germ agglutinin binders on compound microarrays, profiling panel, artefact control for SMM control-protein annotation, biochemical, small-molecule microarray, 635/667 nm fluorescence (AID 1140).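 Also: score merges 667 nm feature emission with signal to noise over triplicate slides.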 The settings on record: WGA-A647 binding, 635 nm fluorescence, higher = more signal.
In assay [17] the target is Luciferin 4-monooxygenase (Photinus pyralis) (UniProt P08659). Nature of the assay: firefly luciferase enzyme inhibitors, primary screen, biochemical, luminescence, purified enzyme, 2006 set (AID 1141).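 Also: cell-free assay with purified firefly luciferase at 100 ng per well in PBS; test concentration not given here.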 The settings on record: SteadyGlo luminescence, 30 min, higher = more signal, called active from +8 up or from −8 down.
Chain of Luciferin 4-monooxygenase (Photinus pyralis) (P08659 whole entry, looked up): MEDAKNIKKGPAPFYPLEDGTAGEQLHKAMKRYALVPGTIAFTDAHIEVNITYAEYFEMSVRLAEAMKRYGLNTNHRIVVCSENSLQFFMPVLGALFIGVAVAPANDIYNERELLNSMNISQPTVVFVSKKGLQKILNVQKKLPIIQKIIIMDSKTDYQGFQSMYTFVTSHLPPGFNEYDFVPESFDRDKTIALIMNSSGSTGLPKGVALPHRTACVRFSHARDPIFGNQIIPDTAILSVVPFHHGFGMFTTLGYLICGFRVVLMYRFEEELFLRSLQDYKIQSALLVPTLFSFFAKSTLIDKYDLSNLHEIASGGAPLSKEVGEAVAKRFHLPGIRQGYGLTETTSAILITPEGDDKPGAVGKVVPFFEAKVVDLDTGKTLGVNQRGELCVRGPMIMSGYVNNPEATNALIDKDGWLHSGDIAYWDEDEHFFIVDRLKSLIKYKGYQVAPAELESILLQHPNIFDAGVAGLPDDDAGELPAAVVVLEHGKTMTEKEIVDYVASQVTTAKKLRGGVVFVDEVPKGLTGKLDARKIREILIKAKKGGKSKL

Chain of Focal adhesion kinase 1 (Homo sapiens) (Q05397 whole entry, looked up): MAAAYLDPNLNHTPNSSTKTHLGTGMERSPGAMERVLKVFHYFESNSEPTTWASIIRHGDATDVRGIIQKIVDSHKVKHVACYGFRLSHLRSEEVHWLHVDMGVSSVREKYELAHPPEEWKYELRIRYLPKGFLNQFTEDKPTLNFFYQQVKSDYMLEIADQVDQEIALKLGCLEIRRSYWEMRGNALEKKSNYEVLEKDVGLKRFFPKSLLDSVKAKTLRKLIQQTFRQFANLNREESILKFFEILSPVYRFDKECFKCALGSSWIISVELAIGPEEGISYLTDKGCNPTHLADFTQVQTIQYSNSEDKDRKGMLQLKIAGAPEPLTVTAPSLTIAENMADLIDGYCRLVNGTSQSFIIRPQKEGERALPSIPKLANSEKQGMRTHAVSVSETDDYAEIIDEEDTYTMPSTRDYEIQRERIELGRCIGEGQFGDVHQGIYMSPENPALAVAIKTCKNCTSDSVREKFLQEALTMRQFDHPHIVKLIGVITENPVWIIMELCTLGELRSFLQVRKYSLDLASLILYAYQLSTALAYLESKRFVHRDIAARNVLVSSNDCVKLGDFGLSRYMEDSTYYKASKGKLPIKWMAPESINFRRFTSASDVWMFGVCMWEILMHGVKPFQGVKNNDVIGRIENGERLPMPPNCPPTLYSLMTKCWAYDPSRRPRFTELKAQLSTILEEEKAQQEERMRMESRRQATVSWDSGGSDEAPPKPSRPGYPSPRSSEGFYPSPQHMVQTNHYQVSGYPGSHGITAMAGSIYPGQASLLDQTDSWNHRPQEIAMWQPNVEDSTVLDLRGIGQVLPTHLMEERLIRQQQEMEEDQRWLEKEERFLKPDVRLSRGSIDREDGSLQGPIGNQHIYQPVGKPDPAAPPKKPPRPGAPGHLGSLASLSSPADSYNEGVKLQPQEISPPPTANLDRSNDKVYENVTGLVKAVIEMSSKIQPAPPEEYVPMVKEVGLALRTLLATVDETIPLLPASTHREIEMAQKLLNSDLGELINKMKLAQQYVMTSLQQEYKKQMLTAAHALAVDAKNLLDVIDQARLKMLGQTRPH
Chain of Concanavalin-A (Canavalia ensiformis) (P02866 whole entry, looked up): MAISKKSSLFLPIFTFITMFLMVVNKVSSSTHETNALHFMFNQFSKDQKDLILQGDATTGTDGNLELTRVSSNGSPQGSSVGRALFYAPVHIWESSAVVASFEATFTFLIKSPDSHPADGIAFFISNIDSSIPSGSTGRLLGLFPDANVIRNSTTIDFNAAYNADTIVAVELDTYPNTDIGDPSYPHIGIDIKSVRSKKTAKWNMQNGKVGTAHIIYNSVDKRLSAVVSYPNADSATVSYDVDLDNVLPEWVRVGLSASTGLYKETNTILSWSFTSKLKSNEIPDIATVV
Chain of Follistatin (Homo sapiens) (P19883 whole entry, looked up): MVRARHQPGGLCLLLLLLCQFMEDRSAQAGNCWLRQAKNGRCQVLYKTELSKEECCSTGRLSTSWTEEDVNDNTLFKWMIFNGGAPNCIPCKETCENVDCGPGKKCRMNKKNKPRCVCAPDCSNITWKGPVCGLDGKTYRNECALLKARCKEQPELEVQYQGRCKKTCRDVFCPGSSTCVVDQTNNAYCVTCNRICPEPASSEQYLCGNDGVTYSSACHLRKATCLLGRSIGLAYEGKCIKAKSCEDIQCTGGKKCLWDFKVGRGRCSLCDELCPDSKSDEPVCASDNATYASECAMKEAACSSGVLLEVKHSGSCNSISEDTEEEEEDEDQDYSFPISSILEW

`C[N+](C)(C)CCCC[C@@H]1NC(=O)[C@@H]2C[C@H](C(=O)NCCCCCCN)[C@H](c3cccc(OCCO)c3)N2C1=O`: the composite z-score with Albumin (Bos taurus) worked out at 0.919; in assay [2], 0.39; in assay [3] it was 0.409; in assay [4], 0.608; in assay [5], 1.54; in [6], 0.731. The composite z-score in the assay with Sam68 (KHDRBS1) was 1.31; in assay [7], 0.518; in assay [8] it was 1.12; in assay [9], 3.26; in assay [10] it was 1.16; in assay [11] it was 0.866. The composite z-score in [12] was 0.841; in assay [13] it was 0.976; in assay [14] it was 0.5; with Lefty1, 1.16; in assay [16], 1.11. Besides, the composite Z-score in assay [1] is 1.24 (inactive). For the same molecule, the figures for the z-score in assay [15] and in [17] were 0.197 and -0.583 (inactive), respectively.
Turning to `COc1ccc([C@H]2OC[C@@H]3C[C@H](Cc4ccccc4)C(=O)N32)cc1`, the composite z-score with Albumin (Bos taurus) is -0.0141; in assay [2] it was 0.03; in assay [3], -0.101; in [4], -0.0065; in [5], 0.0949; in assay [6], -0.0729. Besides, the composite z-score turned out to be 0.0535 with Sam68 (KHDRBS1); 0.0962 in assay [7]; 0.512 in assay [8]; 0.606 in [9]; 0.358 in assay [10]; 0.0039 in assay [11]. Besides, the composite z-score in [12] stood at 0.179; in assay [13], 0.416; in assay [14], 0.511; in the assay with Lefty1, 0.374; in [16], 0.582. Moreover, the composite Z-score in assay [1] is -0.397 (inactive). The results for the z-score in assay [15] and in [17] were 0.239 and -0.0539 (inactive), respectively.
On to `CCOC(=O)C1=C[C@@H](C(C)C)N(S(=O)(=O)c2ccc(C)cc2)[C@H]1c1ccc(C(F)(F)F)cc1`, for which the composite z-score is 0.665 with Albumin (Bos taurus); 0.256 in assay [2]; -0.0438 in assay [3]; 0.173 in [4]; 2.52 in assay [5]; 0.327 in assay [6]. Further, the composite z-score in the assay with Sam68 (KHDRBS1) worked out at 1.31; in assay [7] it was 0.106; in [8] it was 1.05; in [9], 0.922; in assay [10] it was 1.22; in assay [11], 0.224. Further, the composite z-score in assay [12] turned out to be 0.975; in assay [13] it was 0.929; in assay [14] it was 0.604; in the assay with Lefty1, 0.895; in assay [16], 0.909. Besides, the composite Z-score in [1] is 0.559 (inactive). In addition, the z-score in [15] was 2.67; in [17] it was 0.612 (inactive).
For `C=CC[C@@]1(C(=O)NCCCOC)N=C(c2ccc(OCCCO)cc2)O[C@@H]1c1ccccc1`, the composite z-score in the assay with Albumin (Bos taurus) worked out at 0.8; in [2], 0.169; in assay [3], 0.0977; in [4] it was 0.597; in assay [5] it was 3.2; in assay [6], 0.601. In addition, the composite z-score is 0.316 in the assay on Sam68 (KHDRBS1); -0.919 in assay [7]; 0.174 in assay [8]; 2.85 in [9]; 1.19 in assay [10]; 0.166 in assay [11]. The composite z-score is -0.273 in assay [12]; 1.3 in assay [13]; 0.594 in assay [14]; -0.476 with Lefty1; 0.471 in assay [16]. Also, the composite Z-score in assay [1] was 0.604 (inactive). In addition, the z-score in assay [15] was 0.565; in assay [17] it was -0.589 (inactive).
Take `CCCCCCCCCCC(O)C1C=CC2C(=O)N(c3ccccc3)C(=O)C2N1Nc1ccc(C#N)cc1` (stereo not given): the composite z-score turned out to be 0.957 with Albumin (Bos taurus); 0.286 in [2]; 0.0169 in assay [3]; 0.562 in assay [4]; 1.53 in assay [5]; 0.906 in [6]. Also, the composite z-score is 1.34 in the assay on Sam68 (KHDRBS1); -0.842 in assay [7]; 1.12 in assay [8]; -0.0221 in assay [9]; 1.18 in assay [10]; 0.464 in assay [11]. Besides, the composite z-score in [12] was found to be 0.989; in assay [13], 0.652; in assay [14], 0.429; in the assay with Lefty1, 0.0328; in assay [16] it was 1.13. In assay [1], the composite Z-score was 0.338 (inactive). Further, the z-score was 3.49 in assay [15] and 0.675 (inactive) in [17].
